Active and inactive are the calls of the source. How the source made its calls: active means hit-call score of the fitted dose curve at least 0.9, where 1 is the maximum; inactive means score below 0.9.
Key:
[1] = read-out: Vascular cell adhesion molecule 1 (VCAM1), VCAM1 (gene 7412); experiment: BSK_4H_VCAM1: BioMAP Diversity Plus: 4H Assay for Vascular cell adhesion molecule 1 (VCAM1) Biomarker Activity (AID 2283033); conditions: primary human endothelial cells (HUVEC); actives raise or lower the signal
How it was run: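 HUVEC, 24 h post-dose; VCAM-1 by ELISA. Bidirectional curve fit vs DMSO baseline. Parallel SRB total-protein stain (0.1% SRB after 10% TCA fixation, 560 nm) for cytotoxicity.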

[2] = read-out: Interferon-gamma inducible Protein 10 (IP10), CXCL10 (gene 3627); experiment: BSK_BE3C_IP10: BioMAP Diversity Plus: BE3C Assay for Interferon-gamma inducible Protein 10 (IP10) Biomarker Activity (AID 2283034); conditions: primary human bronchial epithelial cells; actives raise or lower the signal
How it was run: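 ELISA readout of IP-10 in BE3C system: primary human bronchial epithelial cells, 24 h post-dosing; bidirectional curve fit vs DMSO baseline.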

[3] = read-out: Monokine induced gamma interferon (MIG), CXCL9 (gene 4283); experiment: BSK_BE3C_MIG: BioMAP Diversity Plus: BE3C Assay for Monokine induced gamma interferon (MIG) Biomarker Activity (AID 2283035); conditions: primary human bronchial epithelial cells; actives raise or lower the signal;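 further: MIG protein measured by ELISA in BE3C cultures after 24 h of dosing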
How it was run: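 Dose cells (human primary bronchial epithelial), incubate 24 h, quantify MIG by ELISA, then fit concentration–response in both directions relative to DMSO control.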

[4] = read-out: Transforming growth factor beta 1 (TGFb1), TGFB1 (gene 7040); experiment: BSK_BE3C_TGFb1: BioMAP Diversity Plus: BE3C Assay for Transforming growth factor beta 1 (TGFb1) Biomarker Activity (AID 2283036;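 further: TGF-b1 protein level measured by ELISA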); conditions: primary human bronchial epithelial cells; actives raise or lower the signal
How it was run: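 Read-out: ELISA for TGF-b1 in primary human bronchial epithelial cultures, 24 h post-dose. Bidirectional curve fitting vs DMSO control; gain or loss of signal both scored.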

[5] = read-out: Plasminogen activator inhibitor-1 (PAI1), SERPINE1 (gene 5054); experiment: BSK_BE3C_PAI1: BioMAP Diversity Plus: BE3C Assay for Plasminogen activator inhibitor-1 (PAI1) Biomarker Activity (AID 2283037); conditions: primary human bronchial epithelial cells; actives raise or lower the signal
How it was run: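 ELISA read-out of PAI-1 from human bronchial epithelial primary cells, 24 h post-dosing; bidirectional curve fit vs DMSO baseline, gain or loss of signal scored.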

[6] = read-out: urokinase plasminogen activator (uPA), PLAU (gene 5328); experiment: BSK_BE3C_uPA: BioMAP Diversity Plus: BE3C Assay for urokinase plasminogen activator (uPA) Biomarker Activity (AID 2283038); conditions: primary human bronchial epithelial cells; actives raise or lower the signal;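 further: uPA protein level quantified by ELISA in cell cultures; uPA read one day after compound addition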
How it was run: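 Bronchial epithelial cells (human, primary); chemical 24 h; uPA by ELISA; bidirectional fit vs DMSO. SRB (0.1%, after 10% TCA fixation, 560 nm) in parallel cultures for cytotoxicity.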

[7] = read-out: Urokinase-type plasminogen activator receptor (uPAR), PLAUR (gene 5329); experiment: BSK_BE3C_uPAR: BioMAP Diversity Plus: BE3C Assay for Urokinase-type plasminogen activator receptor (uPAR) Biomarker Activity (AID 2283039); conditions: primary human bronchial epithelial cells; actives raise or lower the signal;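 further: uPAR protein level measured by ELISA on the cells; cells exposed to compound for one day before measurement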
How it was run: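 ELISA readout of uPAR on human lung primary bronchial epithelial cells, 24 h post-dosing. Bidirectional curve fit relative to DMSO vehicle baseline; gain or loss of signal both scored.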

[8] = read-out: Interleukin-6 (IL6), IL6 (gene 3569); experiment: BSK_CASM3C_IL6: BioMAP Diversity Plus: CASM3C Assay for Interleukin-6 (IL6) Biomarker Activity for (AID 2283040); conditions: primary human coronary artery smooth muscle cells; actives raise or lower the signal
[9] = read-out: Tissue plasminogen activator (tPA), PLAT (gene 5327); experiment: BSK_BE3C_tPA: BioMAP Diversity Plus: BE3C Assay for Tissue plasminogen activator (tPA) Biomarker Activity (AID 2283041); conditions: primary human bronchial epithelial cells; actives raise or lower the signal;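 further: tPA level quantified by ELISA one day after compound addition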
How it was run: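 ELISA read-out of tPA on human primary bronchial epithelial cells, 24 h post-dosing; bidirectional fit vs DMSO negative control/baseline.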

[10] = read-out: Interleukin-8 (IL8), CXCL8 (gene 3576); experiment: BSK_CASM3C_IL8: BioMAP Diversity Plus: CASM3C Assay for Interleukin-8 (IL8) Biomarker Activity (AID 2283042); conditions: primary human coronary artery smooth muscle cells; actives raise or lower the signal;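 further: IL-8 protein level quantified by ELISA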
[11] = read-out: Human Leukocyte Antigen - DR isotype (HLADR), HLA-DRA (gene 3122); experiment: BSK_CASM3C_HLADR: BioMAP Diversity Plus: CASM3C Assay for Human Leukocyte Antigen - DR isotype (HLADR) Biomarker Activity (AID 2283043); conditions: primary human coronary artery smooth muscle cells; actives raise or lower the signal;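 further: cell-surface HLA-DR protein level quantified by ELISA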
[12] = read-out: Macrophage colony-stimulating factor (MCSF), CSF1 (gene 1435); experiment: BSK_CASM3C_MCSF: BioMAP Diversity Plus: CASM3C Assay for Macrophage colony-stimulating factor (MCSF) Biomarker Activity (AID 2283044); conditions: primary human coronary artery smooth muscle cells; actives raise or lower the signal;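 further: M-CSF protein amount quantified by ELISA after 24 h exposure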
[13] = read-out: Low-density lipoprotein receptor (LDLR), LDLR (gene 3949); experiment: BSK_CASM3C_LDLR: BioMAP Diversity Plus: CASM3C Assay for Low-density lipoprotein receptor (LDLR) Biomarker Activity (AID 2283045); conditions: primary human coronary artery smooth muscle cells; actives raise or lower the signal;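 further: LDLR protein level on the cell surface quantified by ELISA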
[14] = read-out: Monocyte Chemoattractant Protein-1 (MCP1), CCL2 (gene 6347); experiment: BSK_CASM3C_MCP1: BioMAP Diversity Plus: CASM3C Assay for Monocyte Chemoattractant Protein-1 (MCP1) Biomarker Activity (AID 2283046); conditions: primary human coronary artery smooth muscle cells; actives raise or lower the signal;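 further: MCP-1 level quantified by ELISA 24 h after dosing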
[15] = BSK_CASM3C_Proliferation: Cell Proliferation Assessment in the BioMAP Diversity Plus: CASM3C Assay (AID 2283047); conditions: primary human coronary artery smooth muscle cells;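 further: sulforhodamine B total protein stain as relative cell number at 560 nm; sub-confluent cells exposed 48 h before staining; fitted both ways against DMSO so gain or loss of cell number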
[16] = read-out: Monokine induced gamma interferon (MIG), CXCL9 (gene 4283); experiment: BSK_CASM3C_MIG: BioMAP Diversity Plus: CASM3C Assay for Monokine induced gamma interferon (MIG) Biomarker Activity (AID 2283048); conditions: primary human coronary artery smooth muscle cells; actives raise or lower the signal;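 further: MIG protein level measured by ELISA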
[17] = read-out: serum amyloid A (SAA), SAA1 (gene 6288); experiment: BSK_CASM3C_SAA: BioMAP Diversity Plus: CASM3C Assay for serum amyloid A (SAA) Biomarker Activity (AID 2283049); conditions: primary human coronary artery smooth muscle cells; actives raise or lower the signal;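 further: SAA protein level quantified by ELISA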
[18] = BSK_CASM3C_SRB: Viability Assessment in the BioMAP Diversity Plus: CASM3C Assay (AID 2283050); conditions: primary human coronary artery smooth muscle cells;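 further: total protein by SRB staining as cytotoxicity measure in parallel cultures; cells exposed to compound for 24 h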
[19] = read-out: Thrombomodulin, THBD (gene 7056); experiment: BSK_CASM3C_Thrombomodulin: BioMAP Diversity Plus: CASM3C Assay for Thrombomodulin Biomarker Activity (AID 2283051); conditions: primary human coronary artery smooth muscle cells; actives raise or lower the signal;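 further: thrombomodulin protein level measured by ELISA 24 h after dosing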
[20] = read-out: Tissue Factor, F3 (gene 2152); experiment: BSK_CASM3C_TissueFactor: BioMAP Diversity Plus: CASM3C Assay for Tissue Factor Biomarker Activity (AID 2283052); conditions: primary human coronary artery smooth muscle cells; actives raise or lower the signal;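 further: cell surface tissue factor protein level read by ELISA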

Measured: AC50

O=C1NC(=O)C(c2ccccc2)(c2ccccc2)N1
inactive: all assays above

CCCCc1nc2cccnc2n1Cc1ccc(-c2ccccc2-c2nnn[nH]2)cc1
inactive: all assays above

CO[C@@H]1COCC[C@@H]1N[C@@H]1CC[C@@](C(=O)N2CCc3ncc(C(F)(F)F)cc3C2)(C(C)C)C1
inactive: all assays above

CC(C)NCC(O)c1ccc(O)c(O)c1 (stereo not given)
inactive: all assays above

O=C(Oc1ccccc1)c1cccc(C(=O)Oc2ccccc2)c1
inactive: all assays above

CC(=O)O
inactive: all assays above

OCC(O)CO
inactive: all assays above

S=c1[nH]c2ccccc2s1
active: [12] 9.81 µM | [19] 8.08 µM
inactive: all other assays above

Cc1ccc(C(C)(C)C)c(O)c1
inactive: all assays above

CCCCCCC(C=O)=Cc1ccccc1
active: [1] 33.5 µM | [15] 30.9 µM
inactive: all other assays above

CS(=O)(=O)c1ccc([C@@H](C[C@H]2CCC(=O)C2)C(=O)Nc2cnccn2)cc1Cl
inactive: all assays above

Oc1ccccc1O
active: [1] 5.53 µM | [11] 10.4 µM | [12] 3.97 µM | [15] 7.66 µM | [19] 11 µM
inactive: all other assays above

Cc1occc(=O)c1O
inactive: all assays above

Reference: PubChem BioAssay (EPA / NIEHS)
